Rab9 prom act: qHTS Assay for Rab9 Promoter Activators | Huh7 Rab9 promoter-luciferase reporter, luminescence, 24 h | Potency, µM (titrated, usually from 9.22 µM), for inactives: at the top dose activation, negative = inhibition, hits mostly activators | hit rate 2.8% among 320,000; also: % of control where 0% means no effect; nearly all actives have a fitted effect of over 60% in size
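Promoter activation is measured as luciferase luminescence in Huh7 cells stably transfected with a Rab9 promoter–luciferase construct, following 24 h compound exposure at 37 °C and 10 min reagent incubation at ambient temperature.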
NPC1 prom act: qHTS Assay for NPC1 Promoter Activators; Huh7 NPC1 promoter luciferase reporter, 24 h; Potency, µM (highest dose often 9.22 µM), inactives show top-dose activation, most hits filed as activators; hit rate 2.4% among 320,000; AID 485313, 2010; also: % of control where 0% means no effect; nearly all actives have a fitted effect of over 60% in size
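Cells: Huh7 expressing luciferase under the NPC1 promoter, 1500/well. Seeded 2 h, compound added, incubated 24 h at 37 °C. Luciferase reagent, 10 min ambient, then luminescence.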
SMN2 splice enh: qHTS Assay for Enhancers of SMN2 Splice Variant Expression. hit rate 2.8% among 210,000. Potency, µM (titrated, usually from 46.1 µM), inactives show top-dose activity change, positive = activation, most hits filed as activators. HEK293 SMN2-luciferase splicing reporter, luminescence, 30-36 h; also: % of control where 0% means no effect; nearly all actives have a fitted effect of over 55% in size
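qHTS luciferase splicing reporter: luminescence rises when SMN2 exon 7 is included in transfected HEK293 cells. Compound exposure lasted 30-36 h at 37C, with 4.5 mM final sodium butyrate as control, followed by a ONE-Glo read.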
FLuc modulator: qHTS profiling assay for firefly luciferase inhibitor/activator using purifed enzyme and Km concentrations of substrates (counterscreen for miR-21 project) | hit rate 6.9% among 360,000 | purified FLuc, Km substrates, luminescence inhibition | AID 588342, 2011 | Potency, µM (top dose mostly 57.5 µM), without a hit: at the highest dose activity change, negative = inhibition, actives largely listed as inhibitors | Luciferin 4-monooxygenase (Photinus pyralis), P08659;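 also: plate controls were vehicle for no effect and reference inhibitor for full effect; nearly all actives have a fitted effect of over 55% in size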
Target sequence (P08659 whole entry, looked up): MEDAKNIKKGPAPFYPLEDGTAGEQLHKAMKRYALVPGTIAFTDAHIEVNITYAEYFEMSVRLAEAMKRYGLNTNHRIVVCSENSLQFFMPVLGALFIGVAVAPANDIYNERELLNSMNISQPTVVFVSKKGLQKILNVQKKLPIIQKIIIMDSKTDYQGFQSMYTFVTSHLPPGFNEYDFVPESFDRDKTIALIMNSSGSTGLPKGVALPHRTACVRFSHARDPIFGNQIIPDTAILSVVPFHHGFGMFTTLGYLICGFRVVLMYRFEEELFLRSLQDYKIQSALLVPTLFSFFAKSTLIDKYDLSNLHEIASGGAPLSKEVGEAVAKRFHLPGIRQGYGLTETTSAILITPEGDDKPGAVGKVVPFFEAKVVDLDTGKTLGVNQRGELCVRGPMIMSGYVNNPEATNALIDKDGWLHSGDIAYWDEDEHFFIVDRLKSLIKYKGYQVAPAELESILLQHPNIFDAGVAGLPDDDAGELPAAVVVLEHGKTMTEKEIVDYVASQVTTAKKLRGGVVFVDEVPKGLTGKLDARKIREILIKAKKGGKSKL
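Biochemical qHTS of compounds, final roughly 60 µM downward over six points, against 10 nM purified firefly luciferase using Km concentrations of substrates (10 uM D-luciferin, 10 uM ATP) in Tris acetate pH 7.5 buffer; luminescence output.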
ELG1 genotoxic: qHTS screen for small molecules that induce genotoxicity in human embryonic kidney (HEK293T) cells expressing luciferase-tagged ELG1. hit rate 1.3% among 330,000. AID 504466, 2011. HEK293T ELG1-luciferase reporter, luminescence, 16 h. Potency, µM (highest dose often 46 µM), inactives show at the top dose activity change, positive = activation, actives largely listed as activators; also: % of control where 0% means no effect; nearly all actives have a fitted effect of over 60% in size
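HEK293T cells expressing luciferase-tagged ELG1 were treated with compound or DMSO for 16 hr at 37°C. Luciferase activity was then read after 30 min with ONE-Glo at room temperature; rising signal flags genetic stress.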
The depositor's hits bear a star; u = inconclusive; x = no result shown. An excerpt weighted towards active compounds, which were near 7.4% of everything screened. Calls follow the shape of the dose curve; as a rule, active = well fitted curve in the direction sought with a large enough effect; inconclusive = small, poorly fitted or top-dose-only effect, or another doubt; inactive = no such curve, though single readings can be large; an effect the other way counts as inactive or inconclusive. Potency is read from the fitted curve at half-maximal effect.

SMILES | Rab9 prom act | NPC1 prom act | SMN2 splice enh | FLuc modulator | ELG1 genotoxic
CCCCCN=Cc1c(C)[nH]n(-c2nc3ccccc3s2)c1=O | u | u | 11% | 4.8µM* | 2.9µM*
C/C(=N/NC(=O)c1ccccc1)C(=O)O | 3.5µM* | 3.5µM* | x | 3.4µM* | u
CC(C)n1cnc2cc(NCc3nc4ccccc4n3C)ccc21 | 1.1µM* | 1.3µM* | 2.8µM* | 4.8µM* | 15µM*
CCc1cc2c(cc3c(=O)n(CC(=O)N4CCCCC4)ncn32)s1 | x | x | x | -1% | x
CC(C)CC(=O)Nc1cccc(-c2cn3ccsc3n2)c1 | u | u | 18µM* | 12µM* | u
COc1ccc(/C=C\C(=O)NCC(=O)N/N=C/c2ccc(O)cc2O)cc1 | -1% | -2% | x | u | u
CN(C)c1ccc(C=NCC2COc3ccccc3O2)cc1 (stereo not drawn) | -4% | -5% | x | 12µM* | 3%
FC(F)Oc1ccc(N=C2SCC3CCCCN23)cc1 (stereo not drawn) | 3.5µM* | 2µM* | x | 12µM* | u
CCS(=O)(=O)c1ncc(N(Cc2ccco2)Cc2sccc2C)c(C(=O)Nc2ccc(C)cc2C)n1 | x | x | x | -3% | x
CN(CC(=O)Nc1ccccc1Cl)C(=O)CN1C(=O)NC(c2ccccc2)(c2ccccc2)C1=O | -2% | -2% | x | x | 1%
Cc1nnsc1C(=O)N/N=C/c1c(F)cccc1Cl | 12% | 2% | 2% | -1% | 1%
COc1ccc(-c2cc(C(=O)Nc3ccc(C(N)=O)cc3)c3ccccc3n2)cc1OC | 25% | 10% | u | 3.4µM* | -1%
Cc1ccc(S(=O)(=O)c2c(Nc3ccccc3)sc(C(=O)c3ccc4c(c3)OCO4)c2N)cc1 | x | x | x | -1% | x
CC(C)CCN1C(=O)c2ccc(C(=O)Nc3ccccc3C(=O)O)cc2C1=O | 0% | 4% | x | 21µM* | 4%
CCOC(=O)c1ccc(Nc2nc3nonc3nc2Nc2cccc(C)c2C)cc1 | x | x | -42% | u | x
COc1ccc(-n2nc(C(=O)N(C)c3cc(C)ccc3C)c3c4ccccc4n(C)c3c2=O)cc1Cl | x | x | -3% | -1% | x
Cn1c(-c2ccc(Cl)cc2)cnc1N | 7% | 9% | -4% | 0% | -2%
CCN(CC(=O)Nc1ccc2c(c1)OCCO2)C(=O)c1ccc(Cl)cc1Cl | 1.4µM* | 4µM* | x | 7.6µM* | u
CCOc1ccc(NC(=O)Cn2c(=O)n(-c3ccccc3)c(=O)c3ccc(C(=O)NCc4ccc5c(c4)OCO5)cc32)cc1 | x | x | 14% | -3% | x
Cc1c(Cl)cccc1NC(=O)CNC(=O)C1CCN(C(=O)Nc2ccccc2)CC1 | 3% | -2% | x | -3% | -1%
COC(=O)Cn1c(SCc2ccccc2)nc2ccccc21 | 12% | 22% | 12% | 15µM* | u
CCCCNC(=O)Oc1ccc(C(=O)N2c3ccccc3NC(=O)C2C)cc1 (stereo not drawn) | -6% | 2% | x | 0% | -1%
COc1ccc(CN2C(=O)c3ccccc3C(/C=N/OCc3ccc(Cl)cc3)C2=O)cc1 (stereo not drawn) | -3% | -4% | -61% | 21µM* | -8%
CCCCC(=O)Nc1ccc(NC(=O)c2ccc3c(c2)OCO3)cc1OC | 0% | 15% | 29% | 11µM* | 13%
Clc1ccc(OCc2nnc(-c3ccccc3Br)o2)c(Cl)c1 | 4µM* | 3.2µM* | u | 6µM* | u
SMILES | Rab9 prom act | NPC1 prom act | SMN2 splice enh | FLuc modulator | ELG1 genotoxic
Nc1c(Cl)ncnc1N/N=C/c1ccccn1 | 1% | 0% | -81% | u | 4.1µM*
COc1cccc(-c2nnc(-c3ccco3)o2)c1 | 2.5µM* | 2.5µM* | 11µM* | 9.5µM* | u
CCOc1ccc(/C=C/C(=O)c2ccccc2)cc1 | 0.79µM* | 1.1µM* | x | 0.15µM* | u
CNc1ccc(/C=C2\COc3ccccc3C2=O)cc1[N+](=O)[O-] | u | 25% | 10% | 1.9µM* | 4%
Cc1c(NC(=O)c2cc(-n3cnnc3)ccc2Cl)cccc1-c1nc2ccccc2o1 | -2% | 0% | 7% | 3.8µM* | -1%
Cc1ccc(S(=O)(=O)N2CCOCC2)cc1C(=O)OCc1nnc(-c2ccccc2)o1 | 4% | 1% | x | -19% | -2%
O=C(CSc1nccn1-c1ncc(C(F)(F)F)cc1Cl)c1ccc(Br)cc1 | 1.6µM* | 3.5µM* | -34% | -18% | u
O=C(Nc1ccc(Br)cc1)c1cc(-c2ccc3c(c2)OCO3)on1 | -11% | -9% | x | -2% | 4%
COc1ccc(-c2nc(SCC(=O)Nc3c(C)cc(C)cc3C)n[nH]2)cc1 | x | x | x | 15µM* | x
COc1ccc(Nc2ncnc3c2cnn3-c2cccc(C)c2)cc1OC | -1% | -1% | x | -1% | 0%
CC12CCC(C(=O)NC(c3ccccc3)c3ccccc3)(OC1=O)C2(C)C (stereo not drawn) | 2% | 1% | -4% | 6% | 4%
CCOC(=O)c1ccc(N=Nc2c(C)c(C#N)c(O)[nH]c2=O)cc1 | 4.5µM* | 16% | 50% | 2.7µM* | u
Cc1csc2c(=O)sc(NC(=O)c3ccc(F)cc3Cl)nc12 | -11% | -1% | x | -1% | -9%
O=C(CSc1ccc(Cl)cc1)N1CCCC1 | u | 15% | u | u | u
O=C(Nc1nnc(-c2cc(Cl)ccc2Cl)o1)c1ccco1 | 19% | 16% | x | 6µM* | u
O=C(Nc1cccc(O)c1)c1noc2c1CCCCC2 | u | u | 10% | 0.95µM* | u
COc1ccc(OCc2cc(C(=O)N3CCCCCC3)no2)c(Cl)c1 | u | u | x | 19µM* | u

Source: PubChem BioAssay
